High-throughput results (PubChem BioAssay)
Only some compounds are listed: those with a hit (about 2.4% of all), similar ones and a draw of the others.
miR122 inh: miR-122 Renilla sensor signal increase in Huh7, primary screen, miR-122 inhibitor project, cell-based, single point, plate reader. Huh7 miR-122 Renilla luciferase sensor, 48 h; neutral wells = 0, positive control = 100. activation (reporter increase), % at 12.5 µM. 0.3% of 340,000 active. AID 602342, 2012;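 active means mean replicate activation score at least 90 and every replicate individually at or above 90; inconclusive means only one of the two criteria met; inactive means neither criterion met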;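 further: higher luciferase means less miR-122 activity so hits act as miR-122 inhibitors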
INS-1E GSIS act: GLuc luminescence reporter in INS-1E cells, primary screen for activators of glucose-dependent secretion of insulin | activation, % at 16.6 µM | 0.61% of 370,000 active | INS-1E GLuc reporter insulin secretion, 2-3 h;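 active means lowest replicate activation of at least 40%, so every replicate reaches that level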;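 further: 0% = median of neutral control wells and 100% = median of IBMX positive control wells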
DYRK1A inh: rat Dyrk1A kinase inhibitors, primary screen, biochemical, single point, plate reader; ADP-Glo luminescence, NFATc1 peptide; inhibition, % at 12.5 µM; 0.43% of 310,000 active; AID 504441, 2011;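 further: plate controls were vehicle with enzyme for no effect and no enzyme for full effect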
NSD2 HMT inh: NSD2 histone methyltransferase inhibitors, primary screen, biochemical, AlphaScreen, single concentration, set 2; Histone-lysine N-methyltransferase NSD2 (Homo sapiens), O96028; NSD2 peptide methylation, 120 min; inhibition, % at 12.5 µM; 0.54% of 310,000 active; AID 743445, 2014
Target sequence (O96028 whole entry, looked up): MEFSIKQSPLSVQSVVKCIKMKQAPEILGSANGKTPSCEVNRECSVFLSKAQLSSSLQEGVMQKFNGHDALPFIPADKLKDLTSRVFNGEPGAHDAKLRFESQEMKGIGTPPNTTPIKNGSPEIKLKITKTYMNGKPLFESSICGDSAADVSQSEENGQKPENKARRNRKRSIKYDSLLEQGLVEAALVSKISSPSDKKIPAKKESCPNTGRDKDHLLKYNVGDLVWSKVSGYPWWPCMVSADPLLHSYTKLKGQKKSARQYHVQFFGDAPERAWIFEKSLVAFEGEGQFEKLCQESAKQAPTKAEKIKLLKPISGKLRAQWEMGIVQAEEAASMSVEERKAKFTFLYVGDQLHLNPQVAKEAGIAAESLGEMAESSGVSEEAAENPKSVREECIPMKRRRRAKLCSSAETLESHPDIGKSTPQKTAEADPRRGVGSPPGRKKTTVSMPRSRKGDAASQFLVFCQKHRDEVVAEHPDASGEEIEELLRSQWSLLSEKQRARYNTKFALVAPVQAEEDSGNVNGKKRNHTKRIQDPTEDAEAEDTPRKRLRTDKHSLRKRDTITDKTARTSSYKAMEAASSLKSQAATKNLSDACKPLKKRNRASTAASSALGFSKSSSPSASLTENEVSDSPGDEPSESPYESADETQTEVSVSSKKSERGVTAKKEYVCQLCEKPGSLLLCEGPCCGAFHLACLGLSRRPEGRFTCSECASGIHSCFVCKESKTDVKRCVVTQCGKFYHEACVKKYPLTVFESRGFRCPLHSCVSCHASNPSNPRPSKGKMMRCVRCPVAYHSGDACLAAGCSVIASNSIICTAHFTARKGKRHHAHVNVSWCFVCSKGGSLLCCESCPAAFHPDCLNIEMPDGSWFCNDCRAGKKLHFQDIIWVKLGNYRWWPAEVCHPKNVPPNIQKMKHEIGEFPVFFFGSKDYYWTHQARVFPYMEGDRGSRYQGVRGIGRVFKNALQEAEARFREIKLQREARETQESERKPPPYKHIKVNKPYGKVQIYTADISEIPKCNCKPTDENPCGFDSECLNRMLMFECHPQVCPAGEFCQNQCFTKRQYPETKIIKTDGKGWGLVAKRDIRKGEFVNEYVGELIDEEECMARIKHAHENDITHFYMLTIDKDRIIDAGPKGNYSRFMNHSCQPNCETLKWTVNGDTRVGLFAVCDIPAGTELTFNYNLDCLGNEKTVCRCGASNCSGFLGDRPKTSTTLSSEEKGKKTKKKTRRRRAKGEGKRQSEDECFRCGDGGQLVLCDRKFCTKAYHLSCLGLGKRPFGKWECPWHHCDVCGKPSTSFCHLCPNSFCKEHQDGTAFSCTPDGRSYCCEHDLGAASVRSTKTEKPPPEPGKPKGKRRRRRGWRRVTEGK
Wnt act: Wnt/beta-catenin pathway activators, primary screen, cell-based, plate reader, single point; Wnt/beta-catenin reporter cell assay, activator; 1.2% of 300,000 active; activation, % at 9.35 µM; in the data active means activation above about 30%, passing the limit was not always enough; inconclusive means no clear call, values can overlap the other calls;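 further: 0% = neutral control wells and 100% = positive control wells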
MITF TRPM1 HTS: activators of MITF-driven TRPM1 promoter reporter, primary screen, cell-based, SK-MEL-5, luciferase, single point. SK-MEL-5 TRPM1-promoter luciferase, 24 h; % of positive control, neutral wells = 0. activation, % at 12.5 µM. 0.75% of 300,000 active. AID 588334, 2011;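 active means mean activation of at least 80% with every replicate also reaching 80%; inconclusive means mean reaches 80% but some replicate falls short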;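 further: 0% = neutral control wells and 100% = parthenolide positive control wells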
Numbers without * were called inactive; ? = inconclusive; nt = not tested or not shown; [ ] = another dose, or the depositor's remark. Unless noted, no stated cut-off is given here; in the data, active means inhibition above about 50%; inactive means the rest.

SMILES	miR122 inh	INS-1E GSIS act	DYRK1A inh	NSD2 HMT inh	Wnt act	MITF TRPM1 HTS
Cn1c(N)c(C#N)c2c(c1=S)COC(C)(C)C2	4	nt	2	-4	nt	4
O=[N+]([O-])c1ccc(COc2ccc(CN3CCCC3)cc2)cc1	3	-40	nt	nt	10	100*
O=C(C1CC1)N1CC(=O)N2[C@H](CO)[C@H](c3ccc(C#CC4CCCC4)cc3)[C@@H]2C1	nt	-23	nt	nt	nt	nt
N#C/C(=C/c1ccc(N2CCOCC2)o1)c1ccc(Cl)cc1	2	nt	6	2	-14	106*
CO[C@@H]1CN(C)C(=O)c2cc(NC(=O)c3ccc4c(c3)OCO4)ccc2OC[C@H](C)N(CC2CC2)C[C@@H]1C	nt	3	nt	nt	nt	nt
Cc1ccccc1NC(=O)c1ccc(OCC(=O)Nc2ccccc2F)cc1	nt	5	0	-1	0	0
O=C(Cc1ccccn1)N1CC2(C1)[C@H](c1ccccc1)[C@H](CO)N2C(=O)c1ccncc1	nt	2	nt	nt	nt	nt
COc1ccc(C2=NOC(C(=O)NCc3ccccn3)C2)cc1OC (stereo not drawn)	1	94*	-3	4	nt	nt
C[C@@H]1CN([C@H](C)CO)C(=O)c2c(c3ccccc3n2C)-c2ccccc2CO[C@@H]1CN(C)Cc1ccc(Cl)c(Cl)c1	nt	15	nt	nt	nt	nt
c1ccc(-c2nc3nc4ccccc4nc3n2Cc2ccco2)cc1	9	nt	7	7	44*	34
CCSc1ccc(-c2nn(-c3ccccc3)cc2/C=C(/C#N)C(=O)NC)cc1	24	65*	-2	-2	-14	11
COc1ccc(NC(=O)CCOc2ccccc2)cc1	-2	3	-3	-1	nt	112*
COC(=O)CSc1cnc2ccccc2n1	nt	nt	5	-3	nt	-10
Nc1ccccc1SC(CC(=O)c1ccccc1)c1ccc([N+](=O)[O-])cc1 (stereo not drawn)	5	2	nt	2	80*	nt
CCCC(=O)Nc1ccc(C#Cc2ccccc2)cc1	-11	nt	-6	0	38*	96*
C[C@@H]1CCCCO[C@@H](CN(C)C)[C@H](C)CN([C@H](C)CO)C(=O)c2cc(NC(=O)Nc3ccc(C(F)(F)F)cc3)ccc2O1	-2[16.7 µM]	14	nt	nt	nt	nt
CNC[C@H]1Oc2cc(C#CC3CCCCC3)ccc2S(=O)(=O)N([C@@H](C)CO)C[C@H]1C	11[16.7 µM]	43	nt	nt	nt	nt
CN1CC(c2ccccc2Cl)C2(COc3ccccc3C2=O)C12C(=O)Nc1ccccc12 (stereo not drawn)	117*	nt	-1	0	-3	-6
CCCCc1c(-c2ccccc2OC)ncn1Cc1ccc(C)cc1	nt	66*	nt	nt	-16	nt
CN1C(=O)c2cc(NC(=O)c3cnccn3)ccc2OC[C@@H]2O[C@@H](CC(=O)O)CC[C@@H]21	1[16.7 µM]	-1	nt	nt	nt	nt
NC(c1csc(Nc2ccc(C(F)(F)F)cn2)n1)C1CCCCC1 (stereo not drawn)	nt	533*	nt	0	-1	nt
CC1(C)Cc2c(c(N3CCOCC3)nc3sc4c(NCCN)ncnc4c23)CO1	nt	52*	-1	-1	-3	-69
Cc1ccc(S(=O)(=O)NC(=O)Nc2ccc(N(C)C)cc2)cc1	-2	8	1	17	9	0
CCCCN(CCCC)Cc1ccc(C(=O)NN)o1	2	-1	3	1	55*	2
COc1ccc(OC)c(N)c1	-4	nt	3	11	-16	-12
SMILES	miR122 inh	INS-1E GSIS act	DYRK1A inh	NSD2 HMT inh	Wnt act	MITF TRPM1 HTS
O=C(Nc1cccc(F)c1)N1CC(=O)N2[C@H](CO)[C@@H](c3ccc(-c4ccccc4F)cc3)[C@H]2C1	nt	-9	nt	nt	nt	nt
O=[N+]([O-])c1ccc(N=Nc2ncc[nH]2)cc1	nt	-5	7	1	54*	-13
Nc1ccccc1-n1cccc1	0	-15	nt	1	62*	nt
Cc1ccc(NC(=O)C(OC(=O)c2ccc(F)cc2)c2ccccc2)cc1Cl (stereo not drawn)	137*	24	4	-2	3	0
Oc1oc(-c2ccccc2)nc1C=NCc1ccccc1	12	nt	nt	6	16	103*
CC(C)NC(=S)N1CCn2c(nc3ccccc32)C1	116*	-6	6	-1	0	5
CCC(=O)Nc1ccc2c(c1)C(=O)N(C)C[C@@H](OC)[C@H](C)CN(CC1CCOCC1)[C@@H](C)CO2	6[16.7 µM]	-5	nt	nt	nt	nt
COc1cccc(-c2cc3onc(-c4ccccc4)c3c(=O)n2C)c1	-17	-8	11	nt	38*	63
CN(C(=O)c1ccco1)c1nc(-c2ccc(F)cc2)cs1	1	13	11	-3	0	80*
O=C(N[C@@H]1CC[C@@H](CCn2cc(Cc3ccccc3)nn2)O[C@H]1CO)c1cnccn1	nt	4	nt	nt	nt	nt
COc1ccc(S(=O)(=O)N(C)C[C@@H]2OCCCC[C@H](C)Oc3ccc(NC(=O)NC(C)C)cc3C(=O)N([C@@H](C)CO)C[C@H]2C)cc1	12[16.7 µM]	2	nt	nt	nt	nt
COCCNC(=O)C[C@H]1C[C@H]2c3cc(NC(=O)Nc4ccc(F)cc4)ccc3O[C@H]2[C@H](CO)O1	2[16.7 µM]	4	nt	nt	nt	nt
COc1ccc2ccc(=O)oc2c1CC=C(C)C	0	62*	1	nt	1	-1
CCOc1ncccc1C(=O)OCC(=O)c1cc(C)n(Cc2ccco2)c1C	-1	-7	-1	2	46*	41
FC(F)Oc1ccc(C2N=C(c3ccccc3)NO2)cc1 (stereo not drawn)	-1	3	3	-8	34*	117*
C=CCNc1nc(NCc2ccco2)nc(OCC)n1	-4	58*	3	21	0	0
COc1cc(C#CC#CCN2CCCCC2)ccc1O	10	44*	5	15	2	13
O=S(=O)(N[C@@H]1CC[C@H](CCn2cc(Cc3ccccc3)nn2)O[C@H]1CO)c1ccccc1F	nt	-3	nt	nt	nt	nt
O=C1C=C(Nc2ccc(F)cc2)c2ccccc2C1=O	15	-9	-1	6	13	-96
CNC[C@H]1Oc2ccc(NS(=O)(=O)c3ccc(Cl)cc3)cc2CC(=O)N([C@@H](C)CO)C[C@@H]1C	-1[16.7 µM]	-3	nt	nt	nt	nt
COc1ccc(NC(=O)c2ccc3c(c2)OCO3)cc1Cl	-4	nt	-2	-1	nt	88*
COC(C)(C)c1cc(C(C)(C)C)nc(N)n1	0	48*	5	-5	nt	-5
COc1cccc(NC(=O)C2CC2)c1	-3	3	-7	nt	1	15
CC1SC(C)C(=O)N(CC(=O)NC2CCCCC2)C1=O (stereo not drawn)	-9	8	nt	-2	-1	-16
COc1ccccc1C(=O)N/N=C(\C)CC(=O)Nc1ccc2c(c1)OCCO2	1	41*	4	-1	1	-16
C[C@H](CO)N1C[C@H](C)[C@@H](CN(C)S(=O)(=O)c2ccc(F)cc2)OCCCC[C@H](C)Oc2ccc(NC(=O)C3CCCCC3)cc2C1=O	11[16.7 µM]	-9	nt	nt	nt	nt
